Values joined by “and” are separate entries in the source; they are usually repeats but may differ in a detail not shown here. Equal values may be shown once. About 2,000 (36%) of roughly 5,500 compounds were called active. Roughly 18% stayed inconclusive and do not appear here. No stated cut-off is given here; in the data, active means normalized growth mostly below about 0.91 (no sharp cut-off); inconclusive means no clear call, values can overlap the other calls; inactive means mostly above about 0.92. This is one part of the list.
Experiment: chemical genetic growth profiling, strain panel (AID 1159580);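 further: tested at 20 µM; growth read once vehicle control cultures reached saturation at 30 °C; 1 = growth at the plate median or of vehicle wells; lower values mean less growth of the strain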
Conditions: S. cerevisiae deletion strains, growth OD

Measured: normalized growth

COc1ccc([C@H]2Oc3cc(OC)cc(OC)c3C[C@H]2O)cc1
inactive: locus YAL013W, strain DEP1, active compounds read low 1.01 | locus YAL021C, strain ccr4, active compounds read low 1 | locus YAL026C, strain drs2, active compounds read low 0.995 | locus YAL030W, strain snc1, active compounds read low 0.993 | locus YBL061C, strain skt5, active compounds read low 0.997 | locus YBR009C, strain hhf1, active compounds read low 1.01 | locus YBR021W, strain FUR4, active compounds read low 1.06 | locus YBR023C, strain chs3, active compounds read low 1 | locus YBR171W, strain sec66, active compounds read low 0.98 | locus YBR229C, strain ROT2, active compounds read low 1 | locus YBR231C, strain swc5, active compounds read low 1.01 | locus YBR279W, strain paf1, active compounds read low 0.994 | locus YCL011C, strain gbp2, active compounds read low 0.997 | locus YCL016C, strain dcc1, active compounds read low 1 | locus YCL029C, strain bik1, active compounds read low 1.01 | locus YCL061C, strain MRC1, active compounds read low 0.987 | locus YCL069W, strain vba3, active compounds read low 0.996 | locus YCR088W, strain abp1, active compounds read low 0.999 | locus YDL005C, strain med2, active compounds read low 0.996 | locus YDL035C, strain GPR1, active compounds read low 1.05 | locus YDL040C, strain nat1, active compounds read low 1 | locus YDL074C, strain BRE1, active compounds read low 1.12 | locus YDL101C, strain DUN1, active compounds read low 1.01 | locus YDL185W, strain tfp1, active compounds read low 1.01 | locus YDL192W, strain arf1, active compounds read low 1 | locus YDR001C, strain nth1, active compounds read low 0.998 | locus YDR069C, strain doa4, active compounds read low 1.01 | locus YDR101C, strain arx1, active compounds read low 0.983 | locus YDR137W, strain rgp1, active compounds read low 0.867 | locus YDR159W, strain sac3, active compounds read low 0.998 | locus YDR162C, strain NBP2, active compounds read low 1.03 | locus YDR195W, strain ref2 1.05 | locus YDR297W, strain sur2, active compounds read low 1 | locus YDR318W, strain mcm21, active compounds read low 1 | locus YDR334W, strain swr1, active compounds read low 1.01 | locus YDR335W, strain msn5, active compounds read low 1 | locus YDR388W, active compounds read low 1.01 | locus YDR392W, strain spt3, active compounds read low 0.948 | locus YDR502C, strain sam2, active compounds read low 1.01 | locus YEL003W, strain gim4, active compounds read low 0.996 | locus YEL037C, strain rad23, active compounds read low 0.989 | locus YEL061C, strain CIN8 (second series), active compounds read low 1 | locus YEL061C, strain CIN8, active compounds read low 1.02 | locus YER015W, strain faa2, active compounds read low 1 | locus YER016W, strain bim1, active compounds read low 0.994 | locus YER110C, active compounds read low 0.987 | locus YER111C, strain swi4, active compounds read low 0.998 | locus YER155C, strain BEM2 (second series), active compounds read low 1.01 | locus YER155C, strain BEM2, active compounds read low 1 | locus YER167W, strain BCK2, active compounds read low 1 | locus YFR010W, strain ubp6, active compounds read low 1.01 | locus YGL078C, strain dbp3, active compounds read low 1.02 | locus YGL086W, strain mad1, active compounds read low 0.999 | locus YGL167C, strain pmr1, active compounds read low 0.989 | locus YGL173C, strain kem1, active compounds read low 1 | locus YGL227W, strain vid30, active compounds read low 1 | locus YGL240W, strain doc1, active compounds read low 1.01 | locus YGL248W, strain PDE1, active compounds read low 1.05 | locus YGL253W, strain hxk2, active compounds read low 0.996 | locus YGR135W, strain pre9, active compounds read low 1.07 | locus YGR252W, strain gcn5, active compounds read low 1.08 | locus YHR013C, strain ard1, active compounds read low 1.05 | locus YHR027C, strain rpn1, active compounds read low 0.992 | locus YHR030C, strain SLT2, active compounds read low 0.985 | locus YHR079C, strain IRE1 (second series), active compounds read low 1.02 | locus YHR079C, strain IRE1, active compounds read low 0.994 | locus YHR094C, strain hxt1, active compounds read low 1.01 | locus YHR129C, strain ARP1, active compounds read low 1.02 | locus YHR142W, strain chs7, active compounds read low 0.981 | locus YHR200W, strain rpn10, active compounds read low 1.03 | locus YIL066C, strain RNR3, active compounds read low 1.02 | locus YIL073C, strain SPO22, active compounds read low 1.07 | locus YIL125W, strain kgd1, active compounds read low 1 | locus YIR030C, strain dcg1, active compounds read low 0.99 | locus YJL092W, strain hpr5, active compounds read low 0.997 | locus YJL095W, strain BCK1 (second series), active compounds read low 1 | locus YJL095W, strain BCK1, active compounds read low 1.04 and 1 | locus YJL115W, strain asf1, active compounds read low 1.01 | locus YJL129C, strain trk1, active compounds read low 1.04 | locus YJL134W, strain LCB3, active compounds read low 1 | locus YJL154C, strain vps35, active compounds read low 0.989 | locus YJL164C, strain tpk1, active compounds read low 1.01 | locus YJL166W, strain qcr8, active compounds read low 0.994 | locus YJL168C, strain set2, active compounds read low 1 | locus YJL187C, strain SWE1 (second series), active compounds read low 1.03 | locus YJL187C, strain SWE1, active compounds read low 1 | locus YJR043C, strain POL32, active compounds read low 1.08 | locus YJR066W, strain TOR1, active compounds read low 0.938 | locus YKL009W, strain mrt4, active compounds read low 1.03 | locus YKL068W, active compounds read low 1 | locus YKL085W, strain MDH1 (second series), active compounds read low 0.99 | locus YKL085W, strain MDH1, active compounds read low 0.99 | locus YKL160W, strain elf1, active compounds read low 0.994 | locus YKL190W, strain CNB1, active compounds read low 1.02 | locus YKR001C, strain vps1, active compounds read low 0.99 | locus YKR026C, strain gcn3, active compounds read low 0.999 | locus YKR091W, strain srl3, active compounds read low 1 | locus YLL001W, strain dnm1, active compounds read low 0.988 | locus YLL026W, active compounds read low 1 | locus YLL041C, strain sdh2, active compounds read low 0.985 | locus YLR027C, strain aat2, active compounds read low 0.997 | locus YLR039C, strain RIC1, active compounds read low 1.1 | locus YLR058C, strain SHM2, active compounds read low 1.01 | locus YLR102C, strain apc9, active compounds read low 0.997 | locus YLR113W, strain HOG1, active compounds read low 0.983 | locus YLR221C, strain rsa3, active compounds read low 1 | locus YLR258W, strain gsy2, active compounds read low 0.995 | locus YLR262C, strain YPT6 (second series), active compounds read low 0.914 | locus YLR268W, strain sec22, active compounds read low 1.01 | locus YLR320W, strain mms22, active compounds read low 0.999 | locus YLR342W, strain FKS1 (second series), active compounds read low 0.997 | locus YLR342W, strain FKS1, active compounds read low 0.994 | locus YLR357W, strain rsc2, active compounds read low 1.07 | locus YLR370C, strain arc18, active compounds read low 0.99 | locus YLR371W, strain rom2, active compounds read low 1.04 | locus YLR384C, strain iki3, active compounds read low 0.994 | locus YLR418C, strain cdc73, active compounds read low 1.06 | locus YML016C, strain PPZ1, active compounds read low 0.998 | locus YML032C, strain rad52, active compounds read low 1.01 | locus YML120C, strain ndi1, active compounds read low 1.01 | locus YML124C, strain tub3, active compounds read low 1 | locus YMR058W, strain fet3, active compounds read low 0.997 | locus YMR078C, strain ctf18, active compounds read low 1.01 | locus YMR125W, strain sto1, active compounds read low 1.01 | locus YMR129W, active compounds read low 1 | locus YMR205C, strain PFK2, active compounds read low 1.02 | locus YMR223W, strain ubp8, active compounds read low 1 | locus YMR231W, strain pep5, active compounds read low 0.989 | locus YMR307W, strain GAS1, active compounds read low 1.31 | locus YNL067W, strain RPL9B, active compounds read low 1.02 | locus YNL071W, strain lat1, active compounds read low 0.994 | locus YNL183C, strain NPR1, active compounds read low 0.932 | locus YNL209W, strain ssb2, active compounds read low 0.994 | locus YNL233W, strain BNI4, active compounds read low 1.06 | locus YNL248C, strain rpa49, active compounds read low 1.01 | locus YNL250W, strain rad50, active compounds read low 1.05 | locus YNL271C, strain bni1, active compounds read low 0.995 | locus YNL298W, strain CLA4, active compounds read low 0.975 | locus YNL307C, strain MCK1, active compounds read low 1.02 | locus YNL322C, strain KRE1 (second series), active compounds read low 1 | locus YNL322C, strain KRE1, active compounds read low 1.01 | locus YNR049C, strain mso1, active compounds read low 1 | locus YNR052C, strain pop2, active compounds read low 1.02 | locus YOL012C, strain htz1 1.39 | locus YOL147C, strain pex11, active compounds read low 0.994 | locus YOR001W, strain rrp6, active compounds read low 0.992 | locus YOR061W, strain CKA2, active compounds read low 1 | locus YOR069W, strain VPS5, active compounds read low 0.996 | locus YOR070C, strain gyp1, active compounds read low 0.99 | locus YOR080W, strain dia2, active compounds read low 1.01 | locus YOR083W, strain WHI5, active compounds read low 0.993 | locus YOR106W, strain vam3, active compounds read low 0.999 | locus YOR136W, strain idh2, active compounds read low 1 | locus YOR144C, strain elg1, active compounds read low 1 | locus YOR184W, strain ser1, active compounds read low 0.94 | locus YOR231W, strain MKK1, active compounds read low 1 | locus YOR265W, strain rbl2, active compounds read low 0.999 | locus YOR270C, strain vph1, active compounds read low 0.976 | locus YOR290C, strain snf2, active compounds read low 1.01 | locus YOR316C, strain cot1, active compounds read low 1.02 | locus YPL051W, strain arl3, active compounds read low 0.984 | locus YPL055C, strain LGE1, active compounds read low 1.09 | locus YPL078C, strain atp4, active compounds read low 0.995 | locus YPL106C, strain sse1, active compounds read low 1.07 | locus YPL240C, strain hsp82, active compounds read low 0.986 | locus YPL256C, strain CLN2, active compounds read low 0.972 | locus YPR119W, strain clb2, active compounds read low 0.99 | locus YPR141C, strain kar3, active compounds read low 0.998 | locus YPR163C, strain tif3, active compounds read low 1.01 | locus YPR167C, strain met16, active compounds read low 1.01 | strain wtn01, active compounds read low 0.992
